From PubChem
In the library only some 8.8% were active in any assay of this set; here they are far more common.
HT1080 IDH1KD tx: qHTS for induction of synthetic lethality in tumor cells producing 2HG: qHTS for the HT-1080-IDH1KD cell line; HT-1080 IDH1 knockdown viability, ATP luminescence, 48 h; hit rate 2% among 360,000; Potency, µM (top dose mostly 46.1 µM), inactives show top-dose activity, negative = toxicity, most hits filed as cytotoxic;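 further: potency means the concentration at half of the fitted maximal effect; 0% = DMSO wells and -100% = cell-free medium wells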
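In this qHTS, HT-1080 cells depleted of IDH1 are exposed for 48 h at 37 °C to compound titrations. Toxicity is scored from CellTiter-Glo luminescence, with DMSO as full viability and medium alone as none.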
KB-3-1 tox: qHTS assay for MDR1-selective chemotherapeutics: Primary screen using the parental adenocarcinoma cell KB-3-1 | hit rate 1.4% among 400,000 | KB-3-1 viability, CellTiter-Glo ATP luminescence, 72 h | Potency, µM (doses to about 46.1 µM), actives largely listed as cytotoxic; further: potency means the concentration at half of the fitted maximal effect; nearly all actives have a fitted effect of over 60% in size
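Cytotoxicity measured as CellTiter-Glo luminescence after 72 h at 37 C. Compound titrations were pinned onto drug-naive KB-3-1 parental adenocarcinoma cells grown in DMEM with 10% FBS, and normalized data fitted to concentration-response curves.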
IL-1B inflam inh: qHTS for Inhibitors of Inflammasome Signaling: IL-1-beta AlphaLISA Primary Screen. THP-1 LPS/ATP IL-1B secretion, AlphaLISA, 16 h; stronger effect = lower value. activity change, % at 57.5 µM. hit rate 4.7% among 360,000. AID 743279, 2014; in the data active means activity change below about -50%; inconclusive means mostly about -30% to -49%
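Secreted IL-1B measured by AlphaLISA bead assay after 16 h compound exposure of THP-1 cells; compounds (final up to 57.5 uM) added 1 h before LPS (250 ng/mL) and ATP (1.25 mM) stimulation; lower signal means less secretion.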
HT1080-NT tox: qHTS for induction of synthetic lethality in tumor cells producing 2HG: qHTS for the HT-1080-NT fibrosarcoma cell line; hit rate 1.6% among 360,000; HT-1080-NT fibrosarcoma viability, CellTiter-Glo ATP luminescence, 48 h; Potency, µM (series often up to 46.1 µM), for inactives: top-dose activity, negative = less viability, actives largely listed as cytotoxic;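 further: NT is the 2HG producing partner of a matched IDH1 knockdown line; potency means the concentration at half of the fitted maximal effect; 0% = DMSO-treated cells and -100% = media-only wells without cells; nearly all actives have a fitted effect of over 55% in size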
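Viability by CellTiter-Glo luminescence after 48 h compound exposure at 37C of HT-1080-NT cells (750/well, RPMI, 5% FBS). % activity scaled between DMSO wells and medium-only wells, then curve-fitted and categorized by curve class.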
KB-V1 MDR tox: qHTS assay for MDR1-selective chemotherapeutics: Primary screen using the drug-selected MDR subline cells KB-V1. KB-V1 MDR cells viability, CellTiter-Glo, 72 h. Potency, µM (highest dose often 46.1 µM), most hits filed as cytotoxic. hit rate 3.4% among 400,000. AID 1347076, 2019; further: potency means the concentration at half of the fitted maximal effect; nearly all actives have a fitted effect of over 60% in size
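KB-V1 cells (P-gp-expressing MDR subline of KB-3-1) in phenol-red-free DMEM with 10% FBS were exposed to library compounds over a concentration series for 72 h at 37 degrees C. Viability read by CellTiter-Glo luminescence; concentration-effect curves fitted after normalization.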
* = called active by the depositor; i = inactive; ? = inconclusive; · = no result given; [ ] = another dose, or the depositor's remark. Unless noted, the call rests on the fitted dose curve; in most records, active means well fitted curve in the direction sought with a large enough effect; inconclusive means small, poorly fitted or top-dose-only effect, or another doubt; inactive means no such curve, though single readings can be large; an effect the other way counts as inactive or inconclusive. Unless noted, on the % scale 0 is the no-effect control and ±100 the full control effect.

SMILES | HT1080 IDH1KD tx | KB-3-1 tox | IL-1B inflam inh | HT1080-NT tox | KB-V1 MDR tox
CCOC(=O)CC1COc2ccccc2N1C(=O)c1ccc(F)cc1 (configuration not stated) | 4.3% | i | -1.4 | 2.5% | i
C[C@H](CO)N1C[C@H](C)[C@@H](CN(C)S(=O)(=O)c2ccccc2)Oc2c(NC(=O)C3CC3)cccc2C1=O | 3.2% | i | 9.9 | 1.7% | i
Cc1ccc2[nH]c(=O)c(CN(Cc3ccco3)C(=O)c3ccncc3)cc2c1 | ? | 11.6µM* | 17.5 | ? | ?
O=C(COc1ccc(F)cc1Cl)Nc1cc(S(=O)(=O)N2CCOCC2)ccc1N1CCCCC1 | -20.5% | ? | -51.4* | -4.1% | ?
CCC(=O)N1Cc2cc(C(=O)Nc3nccs3)nc(-c3cccc(-c4ccccc4OC)c3)c2[C@@H]1CCO | -11.5% | i | -3.6 | ? | 23.1µM*
CCN(Cc1cc2cc(C)ccc2[nH]c1=O)C(=O)c1cccc(OC)c1 | -8.3% | i | -9.4 | 0.5% | 9.2µM*
C=Cc1ncc(OC)c2c1[nH]c1ccccc12 | ? | 5.8µM* | -107.2* | 16.4µM* | i
CC(=O)C1=C(C)N(Cc2ccccc2)C(=O)N[C@H]1CCc1ccccc1 | -0.2% | i | 20.6 | 1.0% | i
COc1ccc(CCNS(=O)(=O)c2cccc(S(=O)(=O)N3CCCC3)c2)cc1OC | 2.2%[9.24 µM] | i | -14.9 | 0.7% | 18.4µM*
CN(Cc1ccccc1)C(=O)CN1CCN(S(=O)(=O)c2ccc(Cl)c(Cl)c2)CC1 | -1.6% | i | -54.1* | 3.7%[9.24 µM] | i
CCCS(=O)(=O)c1nc(S(=O)(=O)c2ccc(C)cc2)c(N2CCCCC2)s1 | 0.9% | i | -26.8 | 7.0% | i
Cn1c(N)c(C(C[N+](=O)[O-])c2c(F)cccc2Cl)c(=O)n(C)c1=O (configuration not stated) | ? | ? | -7.0 | ? | i
COc1ccc(C(=O)c2oc3ccccc3c2NC(=O)COc2cccc(C)c2C)cc1 | · | i | · | · | i
O=C(c1cc(F)ccc1F)C1CCCN(C(=O)c2ccc(F)cc2Cl)C1 (configuration not stated) | -5.7% | i | 9.0 | -13.7% | 11.6µM*
Cc1c(C(=O)N(Cc2cccs2)C2CCS(=O)(=O)C2)oc2ccccc12 (configuration not stated) | -2.7% | i | 2.1 | 6.6% | 6.51µM*
Cc1ccc(S(=O)(=O)Nc2cc(Cl)c3oc4c(c3c2)CCCC4)cc1 | · | ? | · | · | i
CCC(C(=O)NC(C)(C)C)N(C(=O)Cn1nnc(-c2ccccc2F)n1)c1cccc2c1CCCC2 (configuration not stated) | 3.5% | i | -8.8 | 4.8% | 1.64µM*
N#Cc1cccc(C(c2nnnn2Cc2ccccc2)N2CCCC2)c1 (configuration not stated) | 4.4% | i | 6.3 | 0.0% | i
CCNC(=O)C1CCCN(C(=O)c2ccc(C#N)cc2)CC1 (configuration not stated) | 8.5% | i | 23.3 | 29.0% | i
CCCCOC(=O)c1ccc(-c2ccc(/C=N/NC(=S)NCC)o2)cc1 | -23.5% | i | 18.1 | 2.82µM* | i
CC(=O)Nc1ccc(S(=O)(=O)N2CCCc3ccccc32)cc1 | 7.08µM* | i | 54.3 | 8.91µM* | ?
c1ccc(Cn2cc(CSc3ccccc3)nn2)cc1 | 15.2% | i | 5.3 | 11.0% | i
COc1ccc(Cl)cc1CN1C(=O)C(Cc2ccccc2)ON=C1C (configuration not stated) | -11.0% | i | -18.7 | -19.7% | i
CC1CCCN(S(=O)(=O)c2ccc(C(=O)NC(C)c3ccccc3)cc2)C1 (configuration not stated) | -5.5% | i | -13.1 | -9.8% | i
COc1cccc(C(=O)NCCS(=O)(=O)N2CCN(c3ccccc3)CC2)c1OC | -5.4% | i | -24.8 | 2.4% | ?
SMILES | HT1080 IDH1KD tx | KB-3-1 tox | IL-1B inflam inh | HT1080-NT tox | KB-V1 MDR tox
O=C(c1ccc(F)cc1)N1CCC(C(=O)N2CCN(S(=O)(=O)c3cccc(Cl)c3)CC2)CC1 | -4.4% | i | -1.8 | -0.3% | ?
NS(=O)(=O)c1ccc(CCNC(=O)Cn2c(=O)c3cccn3c3cccnc32)cc1 | -1.1% | i | 23.1 | 18.3% | i
Cc1ccccc1C(=O)/C=C1/c2ccccc2CC(C)(C)N1C | ? | i | -1.3 | ? | i
CSc1ccc(CN2CCC2(C)C(=O)Nc2ccc3c(c2)OCO3)cc1 (configuration not stated) | 6.1% | i | 8.9 | 8.8% | ?
CCOC(=O)COc1ccc(F)cc1C(=O)c1ccn2nc(-c3ccc(C)cc3)cc2n1 | · | i | · | · | ?
O=C(CCN1C(=O)/C(=C/c2ccccc2)SC1=S)N1CCCCCC1 | -5.8% | ? | -100.8* | -2.2% | ?
O=C(CSc1nnc(CNC(=O)c2c(F)cccc2Cl)o1)NCc1ccc(F)cc1 | -22.7% | i | 24.9 | -19.2% | i
Cc1cccc(NC(=O)c2sc(Cl)nc2-c2ccccc2)c1 | -11.8% | ? | 0.0 | -0.9% | i
O=C(Nc1c(C(=O)c2ccccc2)oc2ccccc12)c1cc(-c2ccccc2O)n[nH]1 | 18.4µM* | ? | -10.6 | ? | ?
C[C@@H](c1ccccc1)N1C[C@@H](COCc2ccccc2)Oc2cc(N3CC[C@@H](N(C)C)C3)ccc2S1(=O)=O | 23.1µM* | ? | -11.9 | 18.4µM* | ?
O=C(CCN1C(=O)/C(=C\c2ccccc2Cl)SC1=S)N1CCN(c2ccccc2)CC1 | 18.6% | ? | -107.1* | 2.1% | ?
Cc1nc(NCc2ccco2)[nH]c(=O)c1CCC(C)C | -0.7% | i | 8.0 | 10.6% | i
O=C1OC(c2ccccc2)(c2cc(Br)ccc2O)c2ccccc21 (configuration not stated) | 20.6µM* | i | -91.5* | 16.4µM* | ?
CCCCCc1c(C)nc(N2CCc3ccccc3C2)[nH]c1=O | 13.8% | i | 0.0 | 12.1% | i
COc1ccc([C@H]2C[C@@H](O)[C@H](n3cc(COC(=O)c4ccccc4)nn3)CN2C(=O)c2cccs2)cc1 | 5.5% | i | 27.5 | 4.9% | i
COc1ccc(-c2csc(Nc3ccc(Oc4ccccc4)cc3)n2)cc1 | 13µM* | i | 0.0 | ? | i
CC(O)(CS(=O)(=O)Cc1ccccc1Cl)C(=O)Nc1cccc(C(F)(F)F)c1 (configuration not stated) | -29.6% | i | -9.3 | ? | i
CCC(C)n1c(NC(=O)c2ccccc2)c(C#N)c2nc3ccccc3nc21 (configuration not stated) | 16.4µM* | ? | -16.6 | 18.4µM* | ?
Cc1onc(-c2ccccc2)c1C(=O)N/N=C(\N)COc1ccc(Cl)cc1 | ? | ? | 6.5 | ? | 14.6µM*
CCC(C)Sc1nc2c(c(=O)[nH]c(=O)n2C)n1Cc1ccc(Cl)cc1 (configuration not stated) | -26.3% | ? | ? | -26.4% | 9.2µM*
COc1cc(/C=C2/C(=O)ON=C2c2ccccc2)ccc1O | -7.4% | i | -105.2* | -12.6% | ?
Cc1cc(N/N=C/c2ccccc2F)nc(NCc2ccccc2)n1 | -4.0% | i | -4.0 | -6.9% | i
COc1ccc(COC(=O)c2ccc(S(=O)(=O)N3CCCCC3)cc2)cc1OC | -1.3% | i | 4.0 | 6.5% | i
N#CC(=C1C=CC(=NO)C(Cl)=C1)c1ccc(Cl)cc1 | ? | ? | -53.6* | -21.6% | ?
